A short description of assay [1]: qHTS assay to test for compound auto fluorescence at 535 nm (green) in HEK293 cells (AID 720680). Background: qHTS replaces the single test concentration by a dilution series.
Assay [2] in a line: qHTS assay to test for compound auto fluorescence at 460 nm (blue) in HEK293 cell free culture (AID 720681). The procedure, abridged:
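Blue fluorescence (Ex 405/Em 460 nm, triamterene-equivalent) was read immediately after pin transfer of compound or DMSO into medium (DMEM, 10% FBS) without cells.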

Assay [3] in a line: qHTS assay to test for compound auto fluorescence at 590 nm (red) in HEK293 cell free culture (AID 720683). The method, boiled down:
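Red-channel autofluorescence of compounds in culture medium (DMEM, 10% FBS), no cells, measured at 540/590 nm. Rose Bengal sodium is the reference fluorophore for equivalence.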

Assay [4] is described as follows: qHTS assay to test for compound auto fluorescence at 590 nm (red) in HepG2 cell free culture (AID 720684). The procedure, abridged: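 Steps: dispense MEM/10% FBS medium, no cells; pin compound or DMSO vehicle; read red channel, Ex/Em 540/590 nm. Output given as Rose Bengal sodium equivalents.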
Assay [5] in a line: qHTS assay to test for compound auto fluorescence at 460 nm (blue) in HepG2 cell free culture (AID 720685). The method, boiled down: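 Compound (23 nL) or DMSO pinned into cell-free MEM with 10% FBS; blue fluorescence read at 405/460 nm excitation/emission, expressed as auto-fluorescence equivalency to triamterene.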
Assay [6] in a line: qHTS assay to test for compound auto fluorescence at 535 nm (green) in HepG2 cell free culture (AID 720686).
The nature of assay [7]: qHTS assay to test for compound auto fluorescence at 460 nm (blue) in HepG2 cells (AID 720687). The procedure, abridged: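 Blue-channel autofluorescence (Ex/Em 405/460 nm, triamterene-equivalent) was measured after 1 hr compound exposure at 37 C, 5% CO2. Cells were HepG2, plated overnight at 37 C in MEM plus 10% FBS.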
Assay [8] in a line: qHTS assay to identify small molecule antagonists of the glucocorticoid receptor (GR) signaling pathway - cell viability counter screen (AID 720693). Note: nearly all actives have a fitted effect of over 55% in size.
Assay [9] is described as follows: qHTS assay for identifying genotoxic compounds that show differential cytotoxicity against isogenic chicken DT40 cell lines with known DNA damage response pathways - wild type cell line (AID 743012). Note: nearly all actives have a fitted effect of over 60% in size. Note: potency is the fitted concentration of half-maximal effect. The method, boiled down: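 Wild-type DT40 cells (300/well) exposed to compounds for 40 hours at 37 C/5% CO2. Viability read by CellTiter-Glo luminescence after 30 min at room temperature.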

Assay [10] in a line: qHTS assay for identifying genotoxic compounds that show differential cytotoxicity against isogenic chicken DT40 cell lines with known DNA damage response pathways - Rev3 mutant cell line (AID 743014). Note: nearly all actives have a fitted effect of over 55% in size.
Assay [11] can be described thus: qHTS assay for identifying genotoxic compounds that show differential cytotoxicity against isogenic chicken DT40 cell lines with known DNA damage response pathways - Rad54/Ku70 mutant cell line (AID 743015). Note: nearly all actives have a fitted effect of over 60% in size. Note: potency is the fitted concentration of half-maximal effect.
Assay [12] is described as follows: qHTS assay to identify small molecule antagonists of the androgen receptor (AR) signaling pathway - cell viability counter screen (AID 743033; note: nearly all actives have a fitted effect of over 45% in size; note: potency is the fitted concentration of half-maximal effect).
The target in assay [13] is Androgen receptor (Homo sapiens) (UniProt P10275). The assay can be described thus: qHTS assay to identify small molecule antagonists of the androgen receptor (AR) signaling pathway (AID 743035; active = well fitted inhibition curve with a large enough effect in the signal ratio in the repeat runs, not every such curve was filed as active; the % refers to the signal ratio). The method, boiled down: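 HEK293 cells stably carrying UAS-beta-lactamase reporter, 2,000/well, given compounds plus R1881 agonist and incubated 16 h at 37C. LiveBLAzer B/G FRET substrate then added for 2 h at room temperature before fluorescence reading.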
Chain of Androgen receptor (Homo sapiens) (P10275 whole entry, looked up): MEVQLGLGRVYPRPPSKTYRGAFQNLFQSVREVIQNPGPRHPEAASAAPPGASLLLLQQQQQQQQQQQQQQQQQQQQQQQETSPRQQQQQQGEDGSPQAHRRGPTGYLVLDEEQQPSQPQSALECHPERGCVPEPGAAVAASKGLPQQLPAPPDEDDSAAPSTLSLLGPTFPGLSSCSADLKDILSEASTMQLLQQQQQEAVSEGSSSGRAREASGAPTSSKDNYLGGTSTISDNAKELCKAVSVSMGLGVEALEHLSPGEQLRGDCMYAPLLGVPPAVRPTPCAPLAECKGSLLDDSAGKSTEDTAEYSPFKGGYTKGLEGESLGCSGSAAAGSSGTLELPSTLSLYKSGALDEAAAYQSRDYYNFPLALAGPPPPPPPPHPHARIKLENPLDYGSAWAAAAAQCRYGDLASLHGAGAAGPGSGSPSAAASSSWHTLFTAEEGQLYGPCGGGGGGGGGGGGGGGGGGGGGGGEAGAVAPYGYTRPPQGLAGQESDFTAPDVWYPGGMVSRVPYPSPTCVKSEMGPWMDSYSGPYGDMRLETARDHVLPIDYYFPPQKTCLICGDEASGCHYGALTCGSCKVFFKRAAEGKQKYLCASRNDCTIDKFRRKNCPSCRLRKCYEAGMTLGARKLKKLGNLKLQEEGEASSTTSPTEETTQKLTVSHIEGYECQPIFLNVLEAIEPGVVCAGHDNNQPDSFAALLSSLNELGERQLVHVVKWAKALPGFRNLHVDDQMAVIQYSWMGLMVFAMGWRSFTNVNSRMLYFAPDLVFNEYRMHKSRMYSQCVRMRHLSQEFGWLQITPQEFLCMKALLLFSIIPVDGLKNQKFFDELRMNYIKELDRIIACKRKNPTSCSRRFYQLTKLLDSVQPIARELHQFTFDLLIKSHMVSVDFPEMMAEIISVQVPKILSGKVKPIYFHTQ

The target is the same in assay [14]. The experiment in a line: qHTS assay to identify small molecule agonists of the androgen receptor (AR) signaling pathway (AID 743036; active = well fitted activation curve with a large enough effect in the signal ratio in the repeat runs, with a control signal flat, not every such curve was filed as active; the % refers to the signal ratio). The method, boiled down:
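Screening used 2,000 AR-bla HEK293 cells per well, treated 16 h at 37C with test compounds in DMSO alongside positive and DMSO-only controls; beta-lactamase activity was then read by LiveBLAzer B/G FRET fluorescence after 2 h at room temperature.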

For assay [15] the target is unchanged. The assay can be described thus: qHTS assay to identify small molecule agonists of the androgen receptor (AR) signaling pathway using the MDA cell line (AID 743040; note: nearly all actives have a fitted effect of over 20% in size). The procedure, abridged: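 Cells plated, 5 h at 37C/0% CO2; compound or DMSO pinned; 16 h at 37C; ONE-Glo added; luminescence measured after 30 min at room temperature. Reporter line: MDA-kb2 with MMTV-luciferase responsive to AR and GR.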

Assay [16] can be described thus: qHTS assay to identify small molecule antagonists of the androgen receptor (AR) signaling pathway using the MDA cell line - cell viability counter screen (AID 743041; note: nearly all actives have a fitted effect of over 45% in size; note: potency is the fitted concentration of half-maximal effect). The procedure, abridged:
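Cells were plated at 3,000 per well and left 5 h. Compounds in DMSO were then pinned in, followed by R1881. After 16 h at 37C, CellTiter-Fluor fluorescence gave viability.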

Assay [17] addresses Androgen receptor (Homo sapiens) (UniProt P10275). The assay can be described thus: qHTS assay to identify small molecule antagonists of the androgen receptor (AR) signaling pathway using the MDA cell line (AID 743042; note: nearly all actives have a fitted effect of over 55% in size). The method, boiled down: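 Antagonist mode: compounds plus R1881 agonist added to MDA-kb2 AR-luc cells, incubated 16 h at 37C. Luciferase reporter luminescence quantified, with multiplexed CellTiter-Fluor readout for cell viability.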

Assay [18] can be described thus: qHTS assay to test for compound auto fluorescence at 535 nm (green) in HEK293 cell free culture (AID 720682). The procedure, abridged:
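DMEM + 10% FBS, cell-free; cpd or DMSO pinned in; Ex485/Em535 read; output as fluorescein-equivalent signal.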

The target in assay [19] is Glucocorticoid receptor (Homo sapiens) (UniProt P04150). The experiment in a line: qHTS assay to identify small molecule agonists of the glucocorticoid receptor (GR) signaling pathway (AID 720691; active = well fitted activation curve with a large enough effect in the signal ratio in the repeat runs, not every such curve was filed as active; the % refers to the signal ratio; note: potency is the fitted concentration of half-maximal effect). The method, boiled down:
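GR-bla HeLa cells carrying a GRE-driven beta-lactamase reporter, exposed to compounds for 18 h at 37 C. Reporter activation read as fluorescence after 2 h with LiveBLAzer B/G FRET substrate at room temperature.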

For assay [20] the target is unchanged. The assay can be described thus: qHTS assay to identify small molecule antagonists of the glucocorticoid receptor (GR) signaling pathway (AID 720692; active = well fitted inhibition curve with a large enough effect in the signal ratio in the repeat runs, not every such curve was filed as active; the % refers to the signal ratio). The procedure, abridged:
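GR-bla HeLa cells carrying a GRE-driven beta-lactamase reporter received compound after 4 h plating, then dexamethasone (5 nM final). After 18 h at 37C, the FRET substrate was loaded for 2 h at room temperature and fluorescence read.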

Values without a mark were called inactive. Results filed as inconclusive are left out. Active and inactive are the calls of the source. Unless noted, calls come from the whole dose curve; as a rule, active = well fitted curve in the direction sought with a large enough effect in the repeat runs; inconclusive = weak or mixed curves; inactive = no such curve, though single readings can be large; an effect the other way counts as inactive or inconclusive.

Chain of Glucocorticoid receptor (Homo sapiens) (P04150 whole entry, looked up): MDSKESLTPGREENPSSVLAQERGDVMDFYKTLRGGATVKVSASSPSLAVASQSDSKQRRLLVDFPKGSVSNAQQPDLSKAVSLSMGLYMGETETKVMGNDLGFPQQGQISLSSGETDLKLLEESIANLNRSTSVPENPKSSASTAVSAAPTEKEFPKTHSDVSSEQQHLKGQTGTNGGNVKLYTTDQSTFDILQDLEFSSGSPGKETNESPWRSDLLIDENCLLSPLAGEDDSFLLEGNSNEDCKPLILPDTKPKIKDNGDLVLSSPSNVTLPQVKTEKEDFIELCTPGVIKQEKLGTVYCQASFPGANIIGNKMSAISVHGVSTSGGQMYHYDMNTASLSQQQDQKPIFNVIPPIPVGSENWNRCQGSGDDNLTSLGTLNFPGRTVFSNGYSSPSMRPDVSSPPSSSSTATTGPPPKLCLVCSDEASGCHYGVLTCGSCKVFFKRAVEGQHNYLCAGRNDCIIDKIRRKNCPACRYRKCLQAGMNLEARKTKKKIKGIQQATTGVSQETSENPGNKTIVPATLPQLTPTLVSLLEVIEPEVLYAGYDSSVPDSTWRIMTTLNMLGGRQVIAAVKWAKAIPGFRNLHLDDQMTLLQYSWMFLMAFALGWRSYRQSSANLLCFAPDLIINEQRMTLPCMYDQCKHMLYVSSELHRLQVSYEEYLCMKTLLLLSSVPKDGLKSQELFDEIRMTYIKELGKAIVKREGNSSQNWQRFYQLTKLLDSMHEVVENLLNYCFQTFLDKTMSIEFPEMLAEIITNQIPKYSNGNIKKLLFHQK

As for `COCCOCCOCCOCCO`, the result in assay [1], in [2], in [3], in assay [4], in assay [5] and in [6] was inactive. In addition, the molecule was classed as inactive in [7], in assay [8], in [14] and in assay [15]. The Potency entry in assay [9], in [10], in [11], in [12], in assay [13] and in assay [16] was “inactive” throughout. Besides, the Potency result in assay [17] was “inactive”.

On to `CNS(=O)(=O)CCc1ccc2[nH]cc(C3CCN(C)CC3)c2c1`, for which the outcome in assay [1], in assay [18], in assay [3], in assay [4], in assay [5] and in assay [6] was inactive. In addition, the molecule was classed as inactive in [7], in assay [20] and in [8]. In addition, the Potency entry in assay [19], in assay [9], in assay [11] and in assay [12] was “inactive” each time.

Regarding `CC1(C)S[C@@H]2[C@H](N=CN3CCCCCC3)C(=O)N2[C@H]1C(=O)O`, the molecule was classed as inactive in assay [1], in assay [2], in assay [4], in assay [5], in assay [6] and in assay [7]. Further, the result in [20] and in assay [8] was inactive. Besides, in assay [19], the Potency is 21.3 µM (active). The Potency entry in [9], in assay [10], in assay [12] and in assay [16] was “inactive” in each case.

Consider `CCNC(=O)C1CC(C)CCC1C(C)C` (stereo not given), for which the call in [1], in assay [18], in assay [3], in assay [4], in assay [5] and in [6] was inactive. Also, the molecule was classed as inactive in [7], in [20] and in assay [8]. Further, the Potency entry in [19], in assay [9], in assay [10], in [11] and in assay [12] was “inactive” in each case.

With `CC(=O)Nc1ccc(S(=O)(=O)Nc2ccc([N+](=O)[O-])cc2)cc1`, the result in [1], in assay [2], in assay [3], in [4], in assay [5] and in assay [6] was inactive. The molecule was classed as inactive in [7], in [20] and in [8]. Moreover, the Potency entry in assay [9], in [10], in [11] and in assay [16] was “inactive” throughout.

Regarding `O=C(O)Cc1cn(-c2ccccc2)nc1-c1ccc(Cl)cc1`, the molecule was called inactive in [1], in [2], in assay [3], in [4], in assay [5] and in [6]. The molecule was called inactive in assay [7], in [20] and in assay [8]. Besides, the Potency entry in assay [19], in [9], in [10], in assay [11], in assay [12] and in [16] was “inactive” throughout.

For the molecule `On1nnc2ccccc21`, the outcome in assay [1], in [2], in assay [4], in assay [5], in assay [6] and in assay [7] was inactive. Besides, in [20], the result was inactive. Besides, the Potency entry in assay [19] was “inactive”. Also, in assay [12], the Potency is 0.616 µM (active).

On to `CC(C)(C)OC(=O)c1ccc(O)cc1`, for which the molecule was called inactive in assay [1], in [2], in assay [3], in assay [4], in assay [5] and in assay [6]. Moreover, the call in [7], in assay [8] and in [15] was inactive. In addition, the Potency result in assay [19], in assay [9], in assay [10], in assay [12], in assay [16] and in assay [17] was “inactive” each time.

For `CCCOC(OCCC)OCCC`, the outcome in [1], in [2], in [3], in assay [4], in assay [5] and in assay [6] was inactive. Also, the call in assay [7], in assay [20] and in assay [8] was inactive. The Potency result in assay [19], in assay [9], in assay [10], in assay [12] and in assay [16] was “inactive” each time.

As for `CCO[Si](CCCS)(OCC)OCC`, the molecule was called inactive in assay [1], in assay [2], in assay [3], in assay [4], in assay [5] and in assay [6]. In addition, the result in assay [7], in assay [20] and in assay [8] was inactive. Further, the Potency result in assay [9], in assay [11], in assay [12] and in assay [16] was “inactive” in each case.

As for `Cc1cc(Cl)c(C)cc1Cl`, the molecule was called inactive in assay [1], in assay [18], in assay [4], in assay [5], in assay [6] and in assay [7]. In addition, the call in assay [20], in assay [8], in assay [14] and in assay [15] was inactive. Also, the Potency result in assay [19], in [10], in assay [11], in assay [12], in assay [16] and in assay [17] was “inactive” throughout.

As for `CCCCN`, the molecule was classed as inactive in [1], in assay [4], in assay [5], in assay [6], in assay [7] and in [20]. For the same molecule, the molecule was classed as inactive in [8]. Besides, the Potency entry in assay [19], in assay [9], in assay [11] and in assay [16] was “inactive” each time.

As to `CC(CN)CC(C)(C)CCN` (stereo not given), the result in [1], in assay [18], in [3], in assay [4], in [5] and in assay [6] was inactive. Moreover, the result in assay [7], in assay [20] and in assay [8] was inactive. Besides, the figures for the Potency in assay [9], in assay [11] and in assay [16] were 44.4 µM (active), 44.4 µM (active) and 6.27 µM (active), respectively. For the same molecule, the Potency result in [12] was “inactive”.

For `COc1ccc(-c2cc(=O)c3c(O)cc(O[C@@H]4O[C@H](CO[C@@H]5O[C@@H](C)[C@H](O)[C@@H](O)[C@H]5O)[C@@H](O)[C@H](O)[C@H]4O)cc3o2)cc1O`, the call in assay [1], in assay [18], in [3], in [4], in [5] and in assay [6] was inactive. In addition, the outcome in [7], in assay [20] and in [8] was inactive. Further, the Potency result in [9], in assay [10], in assay [11], in [12] and in [16] was “inactive” each time.

As for `COC(=O)[C@@H]1[C@H]2C[C@H]3c4[nH]c5ccccc5c4CCN3C[C@@H]2CC[C@@H]1O`, the result in assay [1], in assay [18], in assay [3], in assay [4], in assay [5] and in [6] was inactive. The call in assay [7] and in [8] was inactive. Besides, the Potency result in assay [12] and in assay [16] was “inactive” each time.

The record behind these values is PubChem BioAssay (Tox21).
